Consider 4 molecules from PubChem BioAssay.

A short description of assay [1]: optical density shifts of acrAB sulA E. coli – strain DRC41, OD650, 48 h, E. coli filamentation inducer project, primary screen (AID 1152).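 Further: E. coli MC1000 strain DRC41 lacking acrAB efflux pump and sulA.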 The conditions noted are these: higher = more signal, called active from +8 up or from −8 down.
Assay [2] is described as follows: probe aLefty1 binding on compound microarray – biochemical, small-molecule microarray, 635/667 nm fluorescence, primary screen (AID 1153).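 Further: score merges spot fluorescence with signal-to-noise ratio from the scanned slide images.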 The conditions noted are these: higher = more signal.
Assay [3] is described as follows: plasmodial surface anion channel blockers, osmotic lysis – cell-based, P. falciparum Indochina, OD700, 1 h, primary screen (AID 1154). The conditions noted are these: P. falciparum Indochina infected RBC osmotic lysis, higher = more signal, called active from +8 up or from −8 down.
Assay [4] can be described thus: plasmodial surface anion channel blockers, osmotic lysis – cell-based, P. falciparum Indochina, OD700, 2 h, primary screen (AID 1155).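 Further: lysis reports solute entry through the parasite surface anion channel PSAC.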 The conditions noted are these: P. falciparum Indochina infected erythrocytes, higher = more signal, called active from +8 up or from −8 down.
The nature of assay [5]: changes in parasitized red cell lysis, either direction – P. falciparum Indochina, OD700, 3 h, PSAC antagonist project, primary screen (AID 1156). The conditions noted are these: P. falciparum-infected erythrocytes, osmotic lysis, higher = more signal, called active from +8 up or from −8 down.
A short description of assay [6]: plasmodial surface anion channel blockers, osmotic lysis – cell-based, P. falciparum Indochina, OD700, 18 h, primary screen (AID 1157). The conditions noted are these: P. falciparum Indochina infected erythrocytes, osmotic lysis OD700, 18 h; higher = more signal, called active from +8 up or from −8 down.
A short description of assay [7]: S6 kinase pathway phospho-S6 level changes – cell-based, A549, cytoblot, luminescence, serum-stimulated, primary screen (AID 1158).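 Further: serum-stimulated A549 lung adenocarcinoma cells; signal is phosphorylated S6 detected by cytoblot immunostaining with HRP secondary.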 The conditions noted are these: 5 h, higher = more signal.
The target of assay [8] is NADPH oxidase 2 (Homo sapiens) (UniProt P04839). The assay is described as follows: compounds shifting NOX2 Amplex Red fluorescence – cell-based, HEK293-NOX2, PMA-stimulated, NOX inhibitor project, primary screen (AID 1159). Further: test concentration not given here. The conditions noted are these: 45 min, higher = more signal, called active from +8 up or from −8 down.
NADPH oxidase 2 (Homo sapiens), sequence (P04839 whole entry, looked up): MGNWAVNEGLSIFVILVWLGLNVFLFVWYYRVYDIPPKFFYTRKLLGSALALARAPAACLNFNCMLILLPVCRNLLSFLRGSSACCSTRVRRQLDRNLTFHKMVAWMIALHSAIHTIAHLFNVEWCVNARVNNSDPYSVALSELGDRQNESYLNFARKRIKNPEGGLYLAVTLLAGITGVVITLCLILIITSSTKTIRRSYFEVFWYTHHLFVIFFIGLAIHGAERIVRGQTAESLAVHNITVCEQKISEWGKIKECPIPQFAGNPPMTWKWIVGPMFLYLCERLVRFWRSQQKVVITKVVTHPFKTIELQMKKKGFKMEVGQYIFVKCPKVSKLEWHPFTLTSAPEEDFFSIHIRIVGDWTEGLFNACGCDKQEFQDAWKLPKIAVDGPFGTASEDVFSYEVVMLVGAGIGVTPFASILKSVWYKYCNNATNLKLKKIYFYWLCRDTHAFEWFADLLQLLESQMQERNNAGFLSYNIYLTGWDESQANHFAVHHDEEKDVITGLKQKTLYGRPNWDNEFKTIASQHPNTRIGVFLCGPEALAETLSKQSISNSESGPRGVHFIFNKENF
The target in assay [9] is NADPH oxidase 4 (Homo sapiens) (UniProt Q9NPH5). The assay is described as follows: compounds shifting NOX4 Amplex Red fluorescence – cell-based, HEK293-NOX4, tetracycline-induced, NOX inhibitor project, primary screen (AID 1160). The conditions noted are these: HEK293-NOX4, Amplex Red H2O2 fluorescence, 45 min; higher = more signal, called active from +8 up or from −8 down.
NADPH oxidase 4 (Homo sapiens), sequence (Q9NPH5 whole entry, looked up): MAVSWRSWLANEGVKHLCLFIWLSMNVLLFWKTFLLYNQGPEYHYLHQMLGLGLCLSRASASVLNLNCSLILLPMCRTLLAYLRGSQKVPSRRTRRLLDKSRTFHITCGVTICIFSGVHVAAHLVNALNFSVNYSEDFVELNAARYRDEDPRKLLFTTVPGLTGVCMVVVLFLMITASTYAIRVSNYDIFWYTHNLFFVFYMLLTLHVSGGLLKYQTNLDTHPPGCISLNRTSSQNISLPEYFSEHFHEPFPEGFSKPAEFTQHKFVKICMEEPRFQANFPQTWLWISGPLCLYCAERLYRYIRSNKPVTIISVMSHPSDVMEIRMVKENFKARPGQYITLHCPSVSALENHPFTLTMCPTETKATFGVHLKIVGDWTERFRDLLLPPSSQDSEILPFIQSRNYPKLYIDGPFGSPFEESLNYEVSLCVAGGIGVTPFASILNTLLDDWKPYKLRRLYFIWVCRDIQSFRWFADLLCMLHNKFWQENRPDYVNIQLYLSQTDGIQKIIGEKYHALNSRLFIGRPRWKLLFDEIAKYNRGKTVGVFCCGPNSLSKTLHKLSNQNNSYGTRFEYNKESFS

For assay [10], the target named is NADPH oxidase 5 (Homo sapiens) (UniProt Q96PH1). The assay is described as follows: compounds shifting NOX5 Amplex Red fluorescence – cell-based, HEK293-NOX5, NOX inhibitor project, primary screen (AID 1161). The conditions noted are these: HEK293-NOX5, ionomycin, 45 min, higher = more signal.
NADPH oxidase 5 (Homo sapiens), sequence (Q96PH1 whole entry, looked up): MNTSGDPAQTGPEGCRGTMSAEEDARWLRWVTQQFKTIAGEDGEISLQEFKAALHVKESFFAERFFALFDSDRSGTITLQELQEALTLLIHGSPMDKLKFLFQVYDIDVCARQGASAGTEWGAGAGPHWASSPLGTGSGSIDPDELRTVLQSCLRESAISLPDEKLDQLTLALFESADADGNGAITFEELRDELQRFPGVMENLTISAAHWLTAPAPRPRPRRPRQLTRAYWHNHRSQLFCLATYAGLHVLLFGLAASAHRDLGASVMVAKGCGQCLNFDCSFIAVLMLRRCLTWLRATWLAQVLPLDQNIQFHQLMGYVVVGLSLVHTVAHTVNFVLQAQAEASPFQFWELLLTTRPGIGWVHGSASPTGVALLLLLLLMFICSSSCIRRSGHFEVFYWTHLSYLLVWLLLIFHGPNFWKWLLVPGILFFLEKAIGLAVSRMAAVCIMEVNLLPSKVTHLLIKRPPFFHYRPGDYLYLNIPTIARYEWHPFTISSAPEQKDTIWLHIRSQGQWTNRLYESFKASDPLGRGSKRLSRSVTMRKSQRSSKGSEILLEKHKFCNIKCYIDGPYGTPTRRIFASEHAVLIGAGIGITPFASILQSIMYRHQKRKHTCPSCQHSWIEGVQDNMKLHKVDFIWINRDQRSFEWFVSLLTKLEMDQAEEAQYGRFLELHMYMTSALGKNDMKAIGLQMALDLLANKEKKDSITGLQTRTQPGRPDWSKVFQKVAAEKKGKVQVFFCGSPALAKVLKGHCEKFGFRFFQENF
Assay [11] can be described thus: compound effects on lung adenocarcinoma cell viability – A549, calcein-AM fluorescence, 48 h, basal, profiling panel (AID 1162). Further: test concentration not given here. The conditions noted are these: higher = more signal.
Assay [12] in a line: compound effects on differentiated 3T3-L1 adipocyte viability – cell-based, 3T3-L1 adipocytes, calcein-AM fluorescence, 48 h, basal, profiling panel (AID 1163). Further: test concentration not given here. The conditions noted are these: 3T3-L1 adipocytes viability, higher = more signal.
The nature of assay [13]: compound effects on hepatocellular carcinoma cell viability – HepG2, calcein-AM fluorescence, 48 h, basal, profiling panel (AID 1164). Further: test concentration not given here. The conditions noted are these: higher = more signal.
A short description of assay [14]: compound effects on multiple myeloma cell viability – MM1S, calcein-AM fluorescence, 48 h, basal, profiling panel (AID 1165). Further: test concentration not given here. The conditions noted are these: higher = more signal.
A short description of assay [15]: calcein-AM signal in unstimulated myeloma cells – cell-based, calcein-AM fluorescence, 48 h, PK04 Diversity Set, profiling panel (AID 1166).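 Further: cells grown under basal conditions without added stimulus; test concentration not given here.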 The conditions noted are these: RPMI8226 myeloma viability, higher = more signal.
Assay [16] is described as follows: JC-1 mitochondrial signal, unstimulated HepG2 cells – cell-based, JC-1 fluorescence, 24 h, 100 nL compound, profiling panel (AID 1167). Further: test concentration not given here. The conditions noted are these: HepG2 mitochondrial potential, higher = more signal.
Assay [17] in a line: JC-1 mitochondrial signal, unstimulated adipocytes – cell-based, JC-1 fluorescence, 3T3-L1 adipocytes, 24 h, 100 nL compound, profiling panel (AID 1168). Further: test concentration not given here. The conditions noted are these: JC-1 mitochondrial fluorescence, higher = more signal, called active from +8 up or from −8 down.
Assay [18] can be described thus: JC-1 mitochondrial signal, unstimulated myeloma cells – cell-based, JC-1 fluorescence, RPMI8226, 24 h, 100 nL compound, profiling panel (AID 1169). Further: test concentration not given here. The conditions noted are these: JC-1 mitochondrial potential fluorescence, higher = more signal.
A short description of assay [19]: JC-1 mitochondrial signal, unstimulated MM1S myeloma – cell-based, JC-1 fluorescence, 24 h, 100 nL compound, profiling panel (AID 1170). Further: test concentration not given here. The conditions noted are these: MM1S mitochondrial potential, higher = more signal.
Assay [20] can be described thus: resazurin metabolic signal in A549 cells – cell-based, resazurin fluorescence, 24 h, PK04 Diversity Set, profiling panel (AID 1171). Further: test concentration not given here. The conditions noted are these: A549 viability, higher = more signal, called active from +8 up or from −8 down. (In general: Resazurin is reduced to fluorescent resorufin, in cell work by metabolically active cells.)

Active and inactive are the calls of the source.

`CCCNC(=O)[C@@]1(Sc2ccc(C)cc2)CC(=O)N(Cc2ccccc2Cl)[C@@H]1c1ccc(CO)cc1`: the z-score was 2.06 (inactive) in assay [1]; 3.09 (inactive) in assay [3]; -0.114 (inactive) in assay [4]; -1.35 (inactive) in [5]; -0.772 (inactive) in [6]; 3.71 in [7]. Further, the z-score in assay [8] is -0.773 (inactive); in assay [9], -0.99 (inactive); in assay [10], -0.176; in assay [11], 0.648; in assay [12], 2.79; in assay [13], -0.597. The z-score in [14] was 0.189; in assay [15] it was 0.154; in assay [16], 0.00317; in [17], 0.0754 (inactive); in [18], 0.653; in assay [19], 0.368. In assay [20], the z-score was 0.644 (inactive). In [2], this molecule had a composite z-score of 0.369.
For the molecule `O=C1C[C@@](C(=O)NCCN2CCOCC2)(c2ccc([N+](=O)[O-])cc2)[C@@H](c2ccc(CO)cc2)N1C1CCCCC1`, the z-score is 1.21 (inactive) in assay [1]; 2.02 (inactive) in [3]; 0.834 (inactive) in assay [4]; 3.08 (inactive) in assay [5]; -0.137 (inactive) in [6]; -0.371 in [7]. The z-score in assay [8] was 0.768 (inactive); in [9], 0.947 (inactive); in [10], 0.24; in [11], 1.16; in assay [12], 0.936; in [13] it was 0.339. For the same molecule, the z-score in [14] is 0.324; in assay [15], 0.633; in assay [16], 0.899; in [17], 0.295 (inactive); in [18], 0.36; in [19], 1.22. Further, the z-score in assay [20] is 0.981 (inactive). The molecule further had a composite z-score in assay [2] of -0.154.
Regarding `C=CCN(C(=O)C1N(c2ccc(CCO)cc2)C(=O)C2C(C(=O)O)C3C=CC21O3)C(C)(C)C` (stereo not given), the z-score in assay [1] was 2.75 (inactive); in [3], 0.0302 (inactive); in assay [4], -1.14 (inactive); in [5], -1.43 (inactive); in assay [6] it was -1.91 (inactive); in [7] it was 0.434. The z-score is 1.9 (inactive) in assay [8]; -1.46 (inactive) in assay [9]; 0.845 in assay [10]; 0.478 in assay [11]; 1.86 in assay [12]; 0.134 in assay [13]. For the same molecule, the z-score in assay [14] was 1.69; in assay [15], -0.265; in assay [16], 0.556; in [17], 2.37 (inactive); in [18] it was 0.0149; in assay [19], 1.08. In addition, in assay [20], the z-score is -1.3 (inactive). In assay [2], this molecule returned a composite z-score of 0.0445.
For the molecule `COC(=O)c1c(CC[C@@H](CO)NC(=O)N[C@H](Cn2cc(-c3cncn3C)nn2)C(C)C)oc(C(C)=O)c1C(=O)OC`, the z-score in assay [1] was 2.49 (inactive); in assay [3], 0.88 (inactive); in assay [4] it was -0.0063 (inactive); in assay [5] it was -0.181 (inactive); in [6], -0.519 (inactive); in assay [7], 2.93. For the same molecule, the z-score in assay [8] was -1.33 (inactive); in [9] it was 0.591 (inactive); in assay [10], -0.295; in assay [11] it was 0.128; in [12], 1.93; in assay [13], -0.102. Moreover, the z-score in [14] was 0.191; in [15], -0.344; in [16], 0.57; in [17], 1.43 (inactive); in assay [18], -0.444; in assay [19], -0.289. For the same molecule, the z-score in [20] was -0.169 (inactive). Besides, the composite z-score in assay [2] is -0.148.
